CCT chaperon mod: High-Throughput Screening for Modulators of Cytosolic Chaperonin Activity; activity change, % (test concentration not listed), hits read low; 360,000 compounds, 0.3% hits; purified chaperonin ATPase assay, HTRF ADP detection, 30 min; in the data active = activity change below about -30%
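Enzyme 40 or 20 nM (batch-dependent) in Tris pH 7.4/KCl/MgCl2/DTT; cpd 76 uM single point; ATP 10 uM; 30 min 37 °C; Transcreener ADP HTRF detection, 30 min RT; ratio 665/615.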
uPA generation: qHTS for Inhibitors of Cell Surface uPA Generation. cell surface uPA generation assay, qHTS. Potency, µM (titrated, usually from 38.3 µM), most hits filed as inhibitors. 330,000 compounds, 0.31% hits. AID 540303, 2011; active = well fitted inhibition curve with a large enough effect; inconclusive = small, poorly fitted or top-dose-only effect; inactive = no such curve, though single readings can be large or run the other way; tested in mouse RAW 264.7 cells; note: nearly all actives have a fitted effect of over 55% in size
Epigenetic derep: Quantitative High-Throughput Screen for Regulators of Epigenetic Control | murine LDR cells, GFP reporter derepression, 30 h | Potency, µM (doses to about 53.9 µM), actives largely listed as activators | 280,000 compounds, 0.2% hits | AID 1865, 2009; note: nearly all actives have a fitted effect of over 60% in size
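In this reporter-derepression format, murine cells bearing a silenced integrated CMV-GFP locus incubate with test compound (30 h, 37 C), then are washed and imaged; fluorescent objects of 20–120 um count as induced cells.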
pAkt inh: HTS Assay for Inhibitors of Akt Phophorylation: Primary Screen; Neuro2A IGF-stimulated pAkt S473 HTRF, 20 min; stronger effect = lower value; activity change, % for hits at 50 µM; 360,000 compounds, 0.32% hits; AID 651550, 2012; in the data active = activity change below about -80%; inconclusive = mostly about -51% to -80%
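Neuro2A cells in DMEM with 0.5% FBS, overnight at 37 deg C, given compound at single 50 µM final, then IGF (6 nM final) for 20 min at 37 deg C. Lysed; phospho-Akt Ser473 by HTRF after 24 h, 665/615 ratio.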
MmCpn inh: Inhibitors of TCP-1 ring complex (TRiC) of Methanococcus maripaludis (MmCpn): qHTS. 330,000 compounds, 0.031% hits. Chaperonin Mm-Cpn (Methanococcus maripaludis). purified Mm-Cpn ATPase, ADP Transcreener TR-FRET. Potency, µM (highest dose often 76.9 µM), usual class: inhibitors; note: nearly all actives have a fitted effect of over 80% in size
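Purified archaeal Mm-CPN (25nM final) preincubated 10 min at 37degC with compound, then 10uM ATP for 30 min at 37degC; ADP measured by HTRF Transcreener TR-FRET; buffer 30 mM TRIS pH 7.4, 100mM KCl, 5mM MgCl2, 1mM DTT.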
MBNL1-CUG inh: qHTS Assay for Inhibitors of MBNL1-poly(CUG) RNA binding; Potency, µM (series often up to 57.5 µM), actives largely listed as inhibitors; AID 2675, 2010; TR-FRET MBNL1-His/biotin-(CUG)12 binding, 665/545 ratio; 280,000 compounds, 0.036% hits; Muscleblind-like protein 1 (Homo sapiens), Q9NR56; active = well fitted inhibition curve with a large enough effect in the signal ratio, with a control signal flat, not every such curve was filed as active; inconclusive = small, poorly fitted or top-dose-only effect, or effect the other way, or a change in a side signal; inactive = no such curve, though single readings can be large or run the other way; the % refers to the signal ratio
Target sequence (Q9NR56 whole entry, looked up): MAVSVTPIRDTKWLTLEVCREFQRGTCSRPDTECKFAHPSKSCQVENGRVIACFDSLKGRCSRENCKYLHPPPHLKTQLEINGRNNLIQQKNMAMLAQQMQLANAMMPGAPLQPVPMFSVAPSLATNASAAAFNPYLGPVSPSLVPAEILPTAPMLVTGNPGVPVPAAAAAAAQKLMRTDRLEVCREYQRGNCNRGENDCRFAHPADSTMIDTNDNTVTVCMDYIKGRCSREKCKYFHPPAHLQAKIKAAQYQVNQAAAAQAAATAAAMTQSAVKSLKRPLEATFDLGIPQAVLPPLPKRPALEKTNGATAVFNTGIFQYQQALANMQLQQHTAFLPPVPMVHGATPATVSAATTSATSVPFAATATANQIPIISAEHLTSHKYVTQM
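MBNL1-His + Biotin-(CUG)12, cpd titration 92 nM–58 uM; Tb anti-His Ab 0.055 ng/ul, SA-XL665 5 nM (final); 60 min RT; ratiometric 665/545 nm, Ex 340 nm; normalized to buffer and full-complex controls.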
Numbers stand for hits; [ ] = remark or other dose. In the library only some 0.97% were active in any assay of this set; here they are far more common. Unless noted, calls come from the whole dose curve; as a rule, active = well fitted curve in the direction sought with a large enough effect; inconclusive = small, poorly fitted or top-dose-only effect, or another doubt; inactive = no such curve, though single readings can be large; an effect the other way counts as inactive or inconclusive.

Results for CCCN1C(=O)S/C(=C\c2ccc(N3CCOCC3)cc2C)C1=O ?
Epigenetic derep: inactive; MmCpn inh: inactive; MBNL1-CUG inh: inactive

What do the screens show for `Cc1cc(O)c(-c2cc(C(=O)Nc3cccnc3)[nH]n2)cc1C`?
CCT chaperon mod: inactive; uPA generation: inactive; Epigenetic derep: inactive; pAkt inh: inactive; MmCpn inh: inactive

Results for CCOC(=O)c1c(C)[nH]c(C(=O)OCC(=O)N2CCN(S(=O)(=O)c3ccc(C)cc3C)CC2)c1C ?
CCT chaperon mod: inactive; uPA generation: inactive; pAkt inh: inactive; MmCpn inh: inactive

Results for C=CCn1c(=O)c2ccccc2n2c(Sc3nnnn3-c3ccccc3)nnc12 ?
CCT chaperon mod: inactive; uPA generation: inactive; Epigenetic derep: inactive; pAkt inh: -110%; MmCpn inh: inactive; MBNL1-CUG inh: inactive

What do the screens show for `COc1ccc(CCNC(=O)c2ccc3c(c2)N(Cc2ccccc2Cl)C(=O)c2ccccc2S3)cc1OC`?
Epigenetic derep: inactive

How did O=[N+]([O-])c1ccc(O)c2cccnc12 do in these assays?
CCT chaperon mod: inactive; uPA generation: inactive; Epigenetic derep: inactive; pAkt inh: inactive; MmCpn inh: inactive; MBNL1-CUG inh: inconclusive

How did COc1cc(NC(=O)COC(=O)CO/N=C(\C)c2ccc3c(c2)OCO3)cc(OC)c1OC do in these assays?
CCT chaperon mod: inactive; uPA generation: inactive; pAkt inh: inactive; MmCpn inh: inactive

How did COc1cc(OC)cc(N2C(=O)N(CC(=O)c3ccc(F)cc3)c3ccccc3S2(=O)=O)c1 do in these assays?
Epigenetic derep: inactive

Results for Cc1cc(C)c(NC(=O)CSc2ncc(S(=O)(=O)c3ccc(C(C)(C)C)cc3)c(=O)[nH]2)c(C)c1 ?
Epigenetic derep: inactive

What do the screens show for `O=[N+]([O-])c1ccc2c3n([n+]([O-])c2c1)CCN=C3c1ccc(Cl)cc1`?
CCT chaperon mod: inactive; uPA generation: inconclusive; pAkt inh: inactive; MmCpn inh: inactive

What do the screens show for `CC(C)(C)c1ccc(C(=O)Nc2nnc(SCC(=O)NCC3CCCO3)s2)cc1` (stereo not given)?
CCT chaperon mod: inactive; uPA generation: 0.891µM; pAkt inh: inactive; MmCpn inh: inactive; MBNL1-CUG inh: inactive

How did Cc1ccc(C2=NCCn3c2c2ccc([N+](=O)[O-])cc2[n+]3[O-])cc1 do in these assays?
CCT chaperon mod: inactive; uPA generation: 0.71µM; pAkt inh: inactive; MmCpn inh: inactive

How did CCC1=Nc2cc(C(=O)NCc3ccco3)ccc2Sc2ccccc21 do in these assays?
CCT chaperon mod: inactive; uPA generation: 3.2µM; Epigenetic derep: inactive; pAkt inh: inactive; MmCpn inh: inactive

What do the screens show for `CC(=O)Nc1ccc(C(=O)Nc2nc(-c3ccccn3)cs2)cc1`?
CCT chaperon mod: inactive; uPA generation: inactive; Epigenetic derep: inactive; pAkt inh: inactive; MmCpn inh: inactive; MBNL1-CUG inh: inactive

What do the screens show for `CC(C)c1onc(C(=O)NC(C)c2ccccc2)c1[N+](=O)[O-]` (stereo not given)?
CCT chaperon mod: inactive; uPA generation: inactive; Epigenetic derep: inactive; pAkt inh: inactive; MmCpn inh: inactive; MBNL1-CUG inh: inactive

Results for C[C@@H]1CN([C@H](C)CO)C(=O)CCCn2cc(nn2)CO[C@H]1CN(C)S(=O)(=O)c1ccccc1F ?
CCT chaperon mod: inactive; pAkt inh: inactive

How did CCc1nnc(NC(=O)c2ccc(OC)c(S(=O)(=O)N3CCCC3)c2)s1 do in these assays?
CCT chaperon mod: inactive; uPA generation: inactive; pAkt inh: inactive; MmCpn inh: inactive

How did COCCNS(=O)(=O)c1cc(C)c(C)cc1C do in these assays?
CCT chaperon mod: inactive; uPA generation: inactive; Epigenetic derep: inactive; pAkt inh: inactive; MmCpn inh: inactive; MBNL1-CUG inh: inactive

Results for CCCCc1ccc(NC(=O)Nc2cc(C)nn2C)cc1 ?
CCT chaperon mod: -111; uPA generation: inactive; pAkt inh: inactive; MmCpn inh: inactive; MBNL1-CUG inh: inactive

Screening data from PubChem.
